# Measurements from PubChem BioAssay AID651956 (Broad Institute, 2012).
# Entries with a potency or affinity are not part of this list. Inconclusive results are not listed. Calls of active or inactive are those of the source.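 The calls were made as follows: active = in every test run, a fitted half-maximal concentration for signal decrease at or below twice the highest tested concentration; inconclusive = runs disagree, flat 30 to 70% decrease, or poor fit; inactive = the rest.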
# Experiment: miR-122 activators in hepatoma reporter cells, dose response, cell-based, Huh7 psiCHECK-miR122, Renilla luciferase, cherry-picked (AID 651956);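 also: Renilla luciferase from a miR-122 sensor reporter so lower signal means miR-122 activation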
# Details: 48 h; series mostly up to 35 µM
row,SMILES,outcome
1,FC(F)(F)c1cnc(N2CCCN(C(=S)Nc3ccccc3)CC2)c(Cl)c1,inactive
2,CN1C(=O)c2cc(NC(=O)c3ccno3)ccc2OC[C@H]2O[C@@H](CC(=O)NCC3CC3)CC[C@@H]21,inactive
3,C/C=C/c1ccc([C@@H]2[C@@H](CO)N(Cc3ccccn3)[C@H]2CNC(=O)CC)cc1,inactive
4,CCOC(=O)CSc1nnnn1-c1cccc2ccccc12,inactive
5,COC(=O)C[C@@H]1CC[C@@H]2[C@@H](COc3ccc(NS(=O)(=O)c4ccccc4F)cc3C(=O)N2C)O1,inactive
6,CCCN(C[C@@H]1N[C@@H](CO)[C@H]1c1ccc(-c2cccnc2)cc1)C(C)=O,inactive
7,CCCNC(=O)N1[C@H](CO)[C@@H](c2ccccc2)[C@H]1CNC(=O)c1ccccc1,inactive
8,CN1C(=O)c2cc(NC(=O)c3cccs3)ccc2OC[C@@H]2O[C@@H](CC(=O)N3CCOCC3)CC[C@H]21,inactive
9,CCCNC(=O)N1[C@@H]2CN(C(=O)c3ccccc3)c3ccccc3[C@@H]2[C@@H]1CO,inactive
10,COc1ccc(C(C#N)Nc2ccc(C)cc2)cc1 (centres undefined),inactive
11,CCC(=O)Nc1ccc2c(c1)C(=O)N(C)[C@@H]1CC[C@H](CC(=O)NCCN3CCCCC3)O[C@H]1CO2,inactive
12,N#Cc1c(N)nc2c(c1-c1cccs1)CCCC2,inactive
13,CN(C)CCNC(=O)C1CC(=O)N(c2ccc(F)c(Cl)c2)C1 (centres undefined),inactive
14,Cc1nnsc1Sc1cccc(C(F)(F)F)c1,inactive
15,CN1C(=O)c2cc(NC(=O)c3ccc4c(c3)OCO4)ccc2OC[C@@H]2O[C@@H](CC(=O)O)CC[C@@H]21,inactive
16,Cc1onc(-c2ccccc2)c1C(=O)NCc1ccccn1,inactive
17,Cc1nn(C)cc1NC(=O)C[C@H]1CC[C@H]2[C@H](COc3ccc(NC(=O)c4cccc(F)c4)cc3C(=O)N2C)O1,inactive
18,COc1ccc(-c2cn3c(C)c(C(=O)Nc4cccc(NC(C)=O)c4)sc3n2)cc1,inactive
19,CNC(=O)C[C@H]1CC[C@H]2[C@@H](COc3ccc(NC(=O)C(C)C)cc3C(=O)N2C)O1,inactive
20,CCN(C[C@H]1N[C@H](CO)[C@H]1c1ccc(-c2ccc(F)cc2)cc1)C(=O)COC,inactive

row,SMILES,outcome
1,COc1ccc(C#Cc2ccc3c(c2)O[C@H](CN(C)C(=O)CN2CCOCC2)[C@@H](C)CN([C@@H](C)CO)S3(=O)=O)cc1,inactive
2,COc1ccc(NC(=O)N(C)C[C@H]2Oc3cc(C#CCC(C)C)ccc3S(=O)(=O)N([C@@H](C)CO)C[C@H]2C)cc1,inactive
3,CCCNC(=O)C[C@H]1CC[C@@H]2[C@H](COc3ccc(NS(=O)(=O)c4ccccc4C)cc3C(=O)N2C)O1,inactive
4,CN1C(=O)c2cc(NC(=O)Cc3ccccc3)ccc2OC[C@H]2O[C@@H](CC(=O)NCc3ccc(Cl)cc3)CC[C@@H]21,inactive
5,O=C(Nc1ccccc1)N1C[C@@H]2[C@H](c3ccccc31)[C@H](CO)N2Cc1cocn1,inactive
6,CN1C(=O)c2cc(NS(=O)(=O)c3cccc(F)c3)ccc2OC[C@@H]2O[C@@H](CC(=O)NCCN3CCCCC3)CC[C@H]21,inactive
7,COc1cccc(C(=O)Nc2ccc3c(c2)C(=O)N(C)[C@@H]2CC[C@@H](CC(=O)NCc4ccc(F)cc4)O[C@@H]2CO3)c1,inactive
8,CCCC(=O)Nc1ccc2c(c1)C(=O)N(C)[C@@H]1CC[C@H](CC(=O)NCc3cccc(F)c3)O[C@H]1CO2,inactive
9,CCCNC(=O)N1[C@H](CNC(C)=O)[C@H](c2ccc(C3=CCCC3)cc2)[C@@H]1CO,inactive
10,CC(=O)N1[C@H](CNC(=O)C2CC2)[C@H](c2ccc(-c3cccc(F)c3)cc2)[C@@H]1CO,inactive
11,COc1cc(NC(=O)c2c(F)c(F)c(F)c(F)c2F)c(OC)cc1Cl,inactive
12,COCC(=O)Nc1ccc2c(c1)C(=O)N(C)[C@@H]1CC[C@@H](CC(=O)NC3CCCC3)O[C@H]1CO2,inactive
13,Cc1ccc(-c2noc(CCC(=O)Nc3ccccc3C)n2)cc1,inactive
14,Cc1cccc(NC(=O)Nc2ccc3c(c2)C(=O)N(C)[C@H]2CC[C@@H](CC(=O)NCc4ccccc4Cl)O[C@H]2CO3)c1,inactive
15,Cc1cc(C(F)F)n2ncc(C(=O)NCCc3ccccc3Cl)c2n1,inactive
16,Cc1ccccc1NC(=O)Nc1ccc2c(c1)C(=O)N(C)[C@H]1CC[C@@H](CC(=O)O)O[C@H]1CO2,inactive
17,CN1C(=O)c2cc(NC(=O)c3cccc(C(F)(F)F)c3)ccc2OC[C@@H]2O[C@@H](CC(=O)NCCN3CCCC3)CC[C@@H]21,inactive
18,C[C@@H]1CN([C@H](C)CO)S(=O)(=O)c2ccc(C3=CCCC3)cc2O[C@@H]1CN(C)C(=O)c1ccc(F)cc1,inactive
19,O=C(Nc1ccc(F)cc1)N1C[C@H]2[C@@H](c3ccccc31)[C@H](CO)N2C(=O)c1ccncc1,inactive
